High-throughput results deposited in PubChem BioAssay by National Center for Advancing Translational Sciences (NCATS).
D3 antag: D3 dopamine receptor (human) antagonism. P35462. D3R cells, DiscoveRx beta-arrestin luminescence, antagonist mode; active compounds read low. max response, negative = inhibition, %. 360,000 tested, 2.5% active. AID 652054; in the data active means max response below about -50%; inconclusive means no clear call, values can overlap the other calls; further: on the % scale 0 is the no-effect control and ±100 the full control effect
Target sequence (P35462 whole entry, looked up): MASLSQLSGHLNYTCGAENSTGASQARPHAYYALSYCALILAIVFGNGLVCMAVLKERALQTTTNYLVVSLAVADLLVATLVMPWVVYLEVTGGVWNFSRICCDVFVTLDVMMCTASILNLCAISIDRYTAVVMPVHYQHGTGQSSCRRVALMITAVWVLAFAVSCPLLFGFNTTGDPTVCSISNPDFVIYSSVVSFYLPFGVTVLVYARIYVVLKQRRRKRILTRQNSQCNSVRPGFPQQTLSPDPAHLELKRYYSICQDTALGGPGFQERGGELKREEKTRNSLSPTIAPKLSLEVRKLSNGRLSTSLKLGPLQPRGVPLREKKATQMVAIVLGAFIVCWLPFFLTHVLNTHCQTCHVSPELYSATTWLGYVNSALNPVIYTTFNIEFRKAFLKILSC
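Cells plated overnight at 1500 cells/well, then exposed to library compounds with dopamine controls for 90 minutes at 37 degrees C. DiscoveRx reagent added for 30–60 minutes at room temperature; luminescence read, quantitative HTS format.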
Glioma ERSR ind: inducers of ER stress response in human glioma cells; U87-MG GRP78 promoter luciferase reporter, 16 h; Potency, µM, for the others: at the top dose activation, most hits filed as activators; 420,000 tested, 0.02% active; further: potency means the concentration at half of the fitted maximal effect; series mostly up to about 76 µM; % of control where 0% means no effect; nearly all actives have a fitted effect of over 35% in size
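Stably transfected U87-MG human glioma cells carrying a GRP78-based luminescent sensor were seeded at 1000 cells/well, pin-dosed with compounds and incubated 16 h. Luciferase reagent was then added, and end-point luminescence was read after 10 min at room temperature.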
Nrf2 ARE act: Nrf2 pathway activation; 410,000 tested, 0.31% active; AID 624171; AREc32 ARE-luciferase reporter (MCF7-derived line), luminescence, 24 h; Potency, µM (series often up to 46.1 µM), for inactives: top-dose activation, most hits filed as activators; further: potency means the concentration at half of the fitted maximal effect; % of control where 0% means no effect; nearly all actives have a fitted effect of over 65% in size
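Nrf2 activation is followed as ARE-luciferase induction in the AREc32 line after one day of compound treatment; luminescence is read with Steady-Glo.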
DRD3 agonist: D3 dopamine receptor (human) agonism | D3R DiscoveRx beta-arrestin cells, luminescence, 90 min | 410,000 tested, 0.58% active | P35462 | max activation, %; in the data active means max activation above about 30%; further: 0% is about no effect
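Agonist-mode cell screen: cells plated at 1500/well and incubated overnight at 37 °C, then exposed to library compounds for 90 min at 37 °C. Detection reagent was added for 30–60 min at room temperature, and luminescence was read.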
An asterisk follows results filed as active; ? = inconclusive; nt = no result shown; [ ] = remark or other dose. Shown are actives, neighbours in structure and some others; about 3% of the full set was active somewhere. Unless noted, the call rests on the fitted dose curve; in most records, active means well fitted curve in the direction sought with a large enough effect; inconclusive means small, poorly fitted or top-dose-only effect, or another doubt; inactive means no such curve, though single readings can be large; an effect the other way counts as inactive or inconclusive.

SMILES	D3 antag	Glioma ERSR ind	Nrf2 ARE act	DRD3 agonist
Nc1ncn(C2C[C@H](O)[C@@H](CO)O2)c(=O)n1 (some centres not stated)	nt	-1%	nt	nt
CCC(C(=O)NCc1ccccc1OC)n1nc(C)n2c(cc3sccc32)c1=O (configuration not stated)	nt	-3%	-1%	6
Nc1ccc(-c2cc3ccccc3[nH]2)cc1	nt	1%	nt	nt
Cc1cccc(OCC(=O)NCC(=O)N/N=C/c2cc(Br)cc(Br)c2O)c1	-81*	-2%	-1%	-25
O=C(COc1ccc(/C=N/NC(=O)c2ccccc2O)cc1)Nc1ccc([N+](=O)[O-])cc1	10	-3%	-1%	41*
Cc1cc(C)nc(SCC(=O)Nc2ccc(S(=O)(=O)Nc3ncccn3)cc2)n1	4	-1%	0%	34*
O=C(NC1CCCCC1)N1CCN(CCc2ccccc2)CC1	-61*	-5%	0%	-20
CN1CCN(CC(=O)Nc2nc3c(s2)CCCC3)CC1	0	-1%	4%	-5
COc1ccc2c(c1)OC[C@H]1[C@H]2N2C(=O)c3cc(OC)ccc3NC(=O)[C@@]2(C)[C@H]1c1ccccc1	-52*	-2%	-1%	-3
CCN1CCCC1CNC(=O)c1cnn(-c2nccc(-c3cccs3)n2)c1C1CC1 (configuration not stated)	nt	-1%	nt	nt
CCc1nc2c(OCC(=O)N3CCOCC3)cccn2c1N(C)C(=O)COc1ccccc1	-53*	-2%	0%[9.22 µM]	2
O=S(=O)(c1ccccc1)c1nc(-c2ccc(Cl)cc2Cl)oc1N1CCCCCC1	nt	-3%	0%	61*
CC(C)c1ccc(OCCCCN2CCCCC2)cc1	-88*	-5%	2%	-21
CCCCCc1cc(=O)oc2c(C(CCN3CCCC3)c3cc(OC)c(OC)c(OC)c3)c(OC)cc(OC)c12 (configuration not stated)	-51*	-11%	-5%	-44
C=CCN(c1ccc(C(=O)OC)cc1)S(=O)(=O)c1ccccc1	-76*	-2%	0%	1
CCc1ccc(N2C=C(C(=O)OC)C(c3ccc(OC)cc3)C(C#N)=C2N)cc1 (configuration not stated)	-11	nt	nt	-1
O=C1CC(=O)N(CCNc2ncc(C(F)(F)F)cc2Cl)C(=O)N1	-1	-3%	-1%	4
COc1ccc(OCCN2CCN(C(=O)c3ccc(OC)c(OC)c3)CC2)cc1	9	2%	0%	112*
CCCSc1ncc(Cl)c(C(=O)Nc2c(C(=O)c3ccc(C)cc3)oc3ccccc23)n1	nt	nt	3%	3
CNCCc1cnc(CCC(c2ccccc2)c2ccccc2)[nH]1	nt	-5%	nt	nt
COc1ccc(C2=C(C(C)=O)Sc3nnc(-c4ccc(Cl)cc4)n3N2C(C)=O)cc1OC	nt	-1%	4%	1
COC(=O)c1c(SC)nc2ccccc2c1OCc1ccc(C)cc1	nt	-1%	0%	40*
CCCn1c(-c2ccccc2)nc2c(=O)n(C)c(=O)[nH]c21	-5	3%	1%	1
O=C(COc1ccc(F)cc1)N1CCC(Cc2ccccc2)CC1	-2	6%	0%	2
O=C(Nc1ccc(S(=O)(=O)N2CCOCC2)cc1)c1ccc(CN2CCc3ccccc3C2)cc1	-54*	-7%	2%	-11
SMILES	D3 antag	Glioma ERSR ind	Nrf2 ARE act	DRD3 agonist
O=C(CSC1=Nc2ccccc2C2CC=NN12)Nc1ccc2c(c1)OCO2 (configuration not stated)	-50*	-14%	-2%	-16
CCCNc1ccc(S(=O)(=O)N(C(C)C)C(C)C)cn1	-75*	0%	0%	-11
Cc1c(C(=O)NCc2ccc(F)cc2)sc(=O)n1Cc1ccc(Cl)c(Cl)c1	-74*	0%	0%	-9
O=C(Nc1ccc(O)cc1)c1ccc2c(c1)C(=O)N(Cc1ccccc1)C2=O	-18	-5%	0%	-4
CN(C)C(=O)N1CCN(S(=O)(=O)c2ccc3ccccc3c2)CC1	-11	-1%	4%	30*
COc1cccc2cc(C(=O)N(Cc3cccs3)Cc3cccs3)c(=O)oc12	nt	-2%	nt	nt
Cn1cccc1Cc1nnc(SCC(=O)N2CCCCCC2)n1-c1ccc(F)cc1	2	-2%	0%	4
Cc1ccc(C(=O)CCC(=O)OCC(=O)Nc2nnc(-c3ccccc3)o2)cc1	13	-4%	0%	-5
CCOC(=O)c1ccc(NC(=S)N(CCCN2CCCC2)Cc2cccs2)cc1	-21	7%	0%	-13
Cc1nn(C)c(C)c1/C=C1/SC(=S)NC1=O	-24	-3%	1%	6
O=C(NCCN1CCC(n2c(=O)[nH]c3ccccc32)CC1)c1ccccc1C(F)(F)F	-77*	nt	0%	-13
O=c1oc(-c2ccccc2)nc2c1cnn2-c1ccccc1	8	-1%	0%	-14
Cc1ccc([N+](=O)[O-])cc1-c1ccc(/C=N/NC(=O)CN2CCOCC2)o1	-10	-2%	13µM*	-16
CC(C)C[C@H](NC(=O)[C@@H](COC(C)(C)C)NC(=O)[C@H](Cc1ccc(O)cc1)NC(=O)[C@H](CO)NC(=O)[C@H](Cc1c[nH]c2ccccc12)NC(=O)[C@H](Cc1cnc[nH]1)NC(=O)[C@@H]1CCC(=O)N1)C(=O)N[C@@H](CCCN=C(N)N)C(=O)N1CCC[C@H]1C(=O)NNC(N)=O	nt	nt	nt	1
O=C(Cc1ccc2c(c1)OCO2)N1CCOc2ccc(CN3CCOCC3)cc2C1	nt	-2%	nt	nt
CCN(CC)S(=O)(=O)c1ccc2c(c1)c(=O)c(C(=O)N1CCN(c3cc(Cl)ccc3C)CC1)cn2C	nt	0%	0%	-15
CS(=O)(=O)c1cc([N+](=O)[O-])c(Sc2nc3ccccc3[nH]2)c([N+](=O)[O-])c1	-51*	-11%	?	-24
COc1ccc(/C=C/C(=O)NCC2Cc3cc(Cl)cc(-c4ncccn4)c3O2)cc1 (configuration not stated)	nt	-4%	nt	nt
OCCN1CCN(Cc2ccc3c(c2)CN(Cc2ccc4ccccc4c2)CCO3)CC1	nt	-6%	nt	nt
CC1C/C(=N/N2C(=O)CSC2=S)CC(C)(C)C1 (configuration not stated)	-63*	-6%	0%	-7
COc1cc(SSc2cc(OC)cc([N+](=O)[O-])c2N)c(N)c([N+](=O)[O-])c1	-77*	-1%	?	-25
CC(=O)C1=C(c2ccccc2)NC(=O)NC1c1ccccc1OCC(=O)Nc1ccccc1 (configuration not stated)	-2	-3%	1%	0
CCC(c1ccc(O)c(O)c1)C(CC)c1ccc(O)c(O)c1 (configuration not stated)	0	-7%	?	16
CN(C)c1cccc(C(=O)Nc2ccc3nc4n(c(=O)c3c2)CCCCC4)c1	-61*	1%	5%	-2
COc1cccc(OC)c1OCCNCC1CSc2ccccc2O1 (configuration not stated)	-95*	-1%	5%	-81
